Results published in PubChem BioAssay (Tox21).
Records with an inconclusive call do not appear. The source made the active and inactive calls. Unless noted, the call rests on the fitted dose curve.

Columns and labels:
[1] = Nuclear factor erythroid 2-related factor 2/antioxidant responsive element (Nrf2/ARE) small molecule agonists: qHTS cell viability counter screen in human keratinocytes (AID 1919968; active means well fitted curve in the direction sought with a large enough effect in the repeat runs; an effect the other way counts as inactive or inconclusive; further: nearly all actives have a fitted effect of over 55% in size)
In short: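 KeratinoSens HaCaT cells, 1,500/well, preincubated 5 h, then exposed to compounds in DMSO for 23 h at 37 C/5% CO2. Viability read as CellTiter-Fluor fluorescence after 1 h, in the same wells as the ARE-luciferase read.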

[2] = Nuclear factor erythroid 2-related factor 2/antioxidant responsive element (Nrf2/ARE) small molecule agonists: luciferase reporter gene qHTS assay in human keratinocytes (AID 1919969); further: nearly all actives have a fitted effect of over 35% in size
[3] = molecular target: Gonadotropin-releasing hormone receptor (Homo sapiens) (UniProt P30968); assay: Human gonadotropin-releasing hormone receptor (GnRHR) small molecule agonists, calcium flux assay in GnRHR-HEK293 cells (AID 1920063); further: nearly all actives have a fitted effect of over 35% in size
Chain of Gonadotropin-releasing hormone receptor (Homo sapiens) (P30968 whole entry, looked up): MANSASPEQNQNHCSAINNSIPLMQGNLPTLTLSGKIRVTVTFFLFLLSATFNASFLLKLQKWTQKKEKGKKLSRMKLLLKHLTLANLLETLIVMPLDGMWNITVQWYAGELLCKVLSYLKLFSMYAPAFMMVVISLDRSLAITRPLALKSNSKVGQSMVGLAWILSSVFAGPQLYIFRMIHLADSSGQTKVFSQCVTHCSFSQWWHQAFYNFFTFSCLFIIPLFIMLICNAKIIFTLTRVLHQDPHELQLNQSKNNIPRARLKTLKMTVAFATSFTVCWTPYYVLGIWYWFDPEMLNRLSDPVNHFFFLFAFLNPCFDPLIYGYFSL
In short: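 HEK293 cells stably expressing human GnRHR were dye-loaded for 1 h at 37 C. Compound was added in agonist mode and fluorescence (Ex/Em 480/540) recorded kinetically for 3 min. Fifteen concentrations, triplicates.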

[4] = molecular target: KiSS-1 receptor (Homo sapiens) (UniProt Q969F8); assay: Human kisspeptin (KISS1R) small molecule agonists, calcium flux assay in KISS1R-HEK293 cells (AID 1920064; active means well fitted curve in the direction sought with a large enough effect in the repeat runs; an effect the other way counts as inactive or inconclusive)
Chain of KiSS-1 receptor (Homo sapiens) (Q969F8 whole entry, looked up): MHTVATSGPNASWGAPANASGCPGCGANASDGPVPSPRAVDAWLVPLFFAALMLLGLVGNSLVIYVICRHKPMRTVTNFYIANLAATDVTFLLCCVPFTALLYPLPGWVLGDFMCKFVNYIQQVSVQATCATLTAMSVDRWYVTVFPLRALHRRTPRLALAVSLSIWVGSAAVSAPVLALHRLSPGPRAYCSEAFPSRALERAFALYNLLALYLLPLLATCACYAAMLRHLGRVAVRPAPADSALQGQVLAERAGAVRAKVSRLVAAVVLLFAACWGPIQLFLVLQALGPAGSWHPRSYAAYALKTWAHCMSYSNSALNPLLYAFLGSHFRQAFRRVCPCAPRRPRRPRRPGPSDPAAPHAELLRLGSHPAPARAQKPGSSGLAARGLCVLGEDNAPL
In short: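 HEK293 cells stably expressing human KISS1R were loaded with calcium dye for 1 h at 37 C, then given compound; fluorescence (Ex/Em 480/540) was read kinetically for 3 min. Fifteen concentrations, triplicate.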

[5] = G protein-coupled receptor (GPCR) small molecule agonists, calcium flux assay: HEK293 wild type cell line counter screen (AID 1920065)
In short: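 Wild-type HEK293 cells plated 18 h, loaded with calcium dye 1 h at 37 C, then compounds added in agonist mode (ATP as positive control). Kinetic fluorescence Ex/Em 480/540 recorded 3 min at 1 sec intervals; 15 concentrations, triplicate.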

[6] = p53 small molecule agonists, cell-based qHTS assay with human liver microsomes (AID 1963577)
In short: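 Compounds act here after metabolic activation: human liver microsomes and NADPH, both at 0.5 mg/mL final, were co-added to p53RE-bla cells. Incubation ran 16 h at 37 C, followed by LiveBLAzer detection.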

[7] = p53 small molecule agonists, cell-based qHTS assay with rat liver microsomes (AID 1963578)
In short: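 Read-out is beta-lactamase reporter fluorescence (LiveBLAzer, 2 h, room temperature, dark) in p53RE-bla cells treated 16 h at 37 C with compound, rat liver microsomes and NADPH, both 0.5 mg/mL final.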

[8] = p53 small molecule agonists, cell-based qHTS assay with human liver microsomes: qHTS cell viability counter screen (AID 1963579); further: nearly all actives have a fitted effect of over 45% in size
In short: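 Cells carrying the p53 response-element beta-lactamase reporter are treated for 16 h at 37 C with test compounds in the presence of human liver microsomes and NADPH (both 0.5 mg/mL final); ATP-based CellTiter-Glo luminescence then reports viability.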

[9] = p53 small molecule agonists, cell-based qHTS assay with rat liver microsomes: qHTS cell viability counter screen (AID 1963580); further: nearly all actives have a fitted effect of over 45% in size
In short: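 In HCT-116 cells carrying a p53 response element-bla reporter, compounds were metabolically activated in situ by rat liver microsomes with NADPH over 16 h. Cell ATP content then served as the cytotoxicity measure.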

[10] = p53 small molecule agonists, cell-based qHTS assay: qHTS cell viability counter screen (AID 1963581); further: nearly all actives have a fitted effect of over 45% in size
In short: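 p53RE-bla HCT-116 cells, compounds added 5 h after plating and incubated 16 h at 37 C. Cytotoxicity measured in the same wells as intracellular ATP by CellTiter-Glo luminescence after 30 min at room temperature.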

[11] = p53 small molecule agonists, cell-based qHTS assay (AID 1963582; active means well fitted activation curve with a large enough effect in the signal ratio in the repeat runs, not every such curve was filed as active; the % refers to the signal ratio)
In short: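 p53RE-bla reporter cells, compounds added in DMSO after 5 h plating, incubated 16 h at 37 C. Beta-lactamase read via 2 h room-temperature LiveBLAzer B/G FRET substrate, fluorescence intensity.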

[12] = molecular target: 5-hydroxytryptamine receptor 2A (Homo sapiens) (UniProt P28223); assay: 5-hydroxytryptamine receptor 2A (HTR2A) small molecule antagonists, cell-based qHTS assay (AID 1963586); further: nearly all actives have a fitted effect of over 45% in size
Chain of 5-hydroxytryptamine receptor 2A (Homo sapiens) (P28223 whole entry, looked up): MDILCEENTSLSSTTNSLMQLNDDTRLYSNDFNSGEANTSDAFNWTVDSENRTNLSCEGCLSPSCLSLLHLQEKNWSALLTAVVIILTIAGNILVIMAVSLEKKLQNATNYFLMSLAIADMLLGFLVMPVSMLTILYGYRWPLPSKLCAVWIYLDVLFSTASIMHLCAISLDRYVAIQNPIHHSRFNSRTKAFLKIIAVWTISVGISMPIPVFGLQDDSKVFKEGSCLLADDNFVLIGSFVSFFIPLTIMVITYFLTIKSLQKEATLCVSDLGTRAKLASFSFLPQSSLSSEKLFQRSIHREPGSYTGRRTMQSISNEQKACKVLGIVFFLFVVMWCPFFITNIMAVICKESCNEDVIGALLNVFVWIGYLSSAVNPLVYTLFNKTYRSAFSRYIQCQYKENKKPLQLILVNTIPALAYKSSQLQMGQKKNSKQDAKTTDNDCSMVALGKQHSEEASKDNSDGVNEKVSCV
In short: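 Antagonist-mode intracellular calcium assay: DOI (4 nM) added after 5 min compound pre-incubation at room temperature to dye-loaded HTR2A-CHO cells. Fluorescence followed for 3 min, sampled every second.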

[13] = molecular target: 5-hydroxytryptamine receptor 2A (Homo sapiens) (UniProt P28223); assay: 5-hydroxytryptamine receptor 2A (HTR2A) small molecule agonists, cell-based qHTS assay (AID 1963587); further: nearly all actives have a fitted effect of over 30% in size
In short: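 HTR2A-CHO cells, plated 18 h at 37 C/5% CO2, dye-loaded 1 h at 37 C; compounds in DMSO added by pin tool (agonist mode). Intracellular calcium flux read as kinetic fluorescence on FDSS over 2 min at 1 s intervals.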

[14] = molecular target: Muscarinic acetylcholine receptor M1 (Homo sapiens) (UniProt P11229); assay: Cholinergic receptor muscarinic 1 (CHRM1) small molecule antagonists, cell-based qHTS assay (AID 1963588); further: nearly all actives have a fitted effect of over 40% in size
Chain of Muscarinic acetylcholine receptor M1 (Homo sapiens) (P11229 whole entry, looked up): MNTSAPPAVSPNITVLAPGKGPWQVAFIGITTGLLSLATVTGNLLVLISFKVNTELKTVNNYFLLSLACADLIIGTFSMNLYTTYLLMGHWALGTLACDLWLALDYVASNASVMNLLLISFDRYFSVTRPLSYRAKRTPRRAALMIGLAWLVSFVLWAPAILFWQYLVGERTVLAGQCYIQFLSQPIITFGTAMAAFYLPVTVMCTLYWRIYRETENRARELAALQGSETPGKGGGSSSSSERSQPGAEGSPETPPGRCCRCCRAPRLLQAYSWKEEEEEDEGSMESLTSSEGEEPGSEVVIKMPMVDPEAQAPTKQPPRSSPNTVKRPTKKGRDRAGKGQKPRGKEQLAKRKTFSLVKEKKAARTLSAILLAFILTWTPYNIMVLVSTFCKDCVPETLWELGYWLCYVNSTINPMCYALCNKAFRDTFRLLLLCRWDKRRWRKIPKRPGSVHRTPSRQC
In short: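 CHRM1-CHO calcium-flux assay, antagonist mode. Cells were seeded 18 h, dye-loaded 1 h at 37 C and given compound for 5 min at RT, then acetylcholine was added at 50nM. FDSS fluorescence was read 3 min; 15 concentrations, three runs.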

[15] = molecular target: Muscarinic acetylcholine receptor M1 (Homo sapiens) (UniProt P11229); assay: Cholinergic receptor muscarinic 1 (CHRM1) small molecule agonists, cell-based qHTS assay (AID 1963589); further: nearly all actives have a fitted effect of over 35% in size
In short: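 CHO cells stably expressing human CHRM1 were loaded with calcium dye for 1 h at 37 C, then compound was added in agonist mode. Intracellular calcium fluorescence was followed kinetically at 1 s intervals. Fifteen concentrations were tested in three independent runs.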

[16] = cAMP Responsive Elements (CRE) small molecule agonists, cell-based qHTS assay (AID 1963590)
In short: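 CRE-bla HEK 293T cells, 2,000/well in DMEM with 10% dialyzed FBS and 25 mM HEPES, pre-incubated 18 h at 37 C, then exposed to compound 3 h at 37 C. Beta-lactamase reporter read with LiveBLAzer B/G FRET substrate after 2 h at room temperature.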

[17] = cAMP Responsive Elements (CRE) small molecule antagonists, cell-based qHTS assay (AID 1963591; active means well fitted inhibition curve with a large enough effect in the signal ratio in the repeat runs, not every such curve was filed as active; the % refers to the signal ratio)
In short: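 CRE-bla HEK293T cells plated 18 h, then given compound plus NKH477 at 0.25 uM final for 3 h at 37C. Beta-lactamase reporter read with LiveBLAzer B/G FRET substrate after 2 h at room temperature.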

[18] = molecular target: Beta-2 adrenergic receptor (Homo sapiens) (UniProt P07550); assay: Adrenergic beta2 receptor (ADRB2) small molecule antagonists, cell-based qHTS assay (AID 1963592); further: nearly all actives have a fitted effect of over 50% in size; further: potency means the concentration at half of the fitted maximal effect; on activity change, negative = inhibition: series mostly up to about 92 µM
Chain of Beta-2 adrenergic receptor (Homo sapiens) (P07550 whole entry, looked up): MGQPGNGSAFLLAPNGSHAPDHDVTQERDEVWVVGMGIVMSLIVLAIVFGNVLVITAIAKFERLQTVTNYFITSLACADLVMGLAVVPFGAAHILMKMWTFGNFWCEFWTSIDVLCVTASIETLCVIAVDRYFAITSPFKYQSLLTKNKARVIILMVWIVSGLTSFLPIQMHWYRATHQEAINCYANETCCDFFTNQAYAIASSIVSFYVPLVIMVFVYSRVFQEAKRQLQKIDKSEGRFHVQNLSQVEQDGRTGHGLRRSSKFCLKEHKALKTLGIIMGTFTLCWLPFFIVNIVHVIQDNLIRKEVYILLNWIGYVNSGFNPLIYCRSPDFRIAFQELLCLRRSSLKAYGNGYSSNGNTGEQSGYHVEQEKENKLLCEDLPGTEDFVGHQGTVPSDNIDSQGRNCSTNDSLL
In short: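 Cells (CHO, stable ADRB2 overexpression) incubated 18-20hr at 37C; compounds added from DMSO; agonist mix (1nM isoproterenol, 100uM IBMX, 25uM Ro-20-1724) added; 0.5hr RT; d2-cAMP and anti-cAMP-cryptate added; 1hr RT; 665/615 nm read.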

[19] = molecular target: D(2) dopamine receptor (Homo sapiens) (UniProt P14416); assay: Dopamine D2 receptor (DRD2) small molecule antagonists, cell-based qHTS assay (AID 1963595; active means well fitted inhibition curve with a large enough effect in the signal ratio in the repeat runs, with a control signal flat; the % refers to the signal ratio)
Chain of D(2) dopamine receptor (Homo sapiens) (P14416 whole entry, looked up): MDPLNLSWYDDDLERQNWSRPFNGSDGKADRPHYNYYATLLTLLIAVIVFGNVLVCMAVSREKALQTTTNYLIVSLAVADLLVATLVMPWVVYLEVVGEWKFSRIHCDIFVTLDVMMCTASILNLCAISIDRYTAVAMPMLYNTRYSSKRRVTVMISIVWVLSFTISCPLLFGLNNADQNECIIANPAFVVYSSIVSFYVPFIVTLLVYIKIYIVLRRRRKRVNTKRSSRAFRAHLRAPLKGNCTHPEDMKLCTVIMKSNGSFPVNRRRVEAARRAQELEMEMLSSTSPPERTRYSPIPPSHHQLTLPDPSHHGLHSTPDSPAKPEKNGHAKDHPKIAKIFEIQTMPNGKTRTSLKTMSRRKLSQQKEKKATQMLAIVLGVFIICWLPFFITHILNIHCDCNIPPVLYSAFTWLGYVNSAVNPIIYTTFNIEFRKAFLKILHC
In short: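 Human DRD2 antagonist qHTS measuring cAMP by HTRF. The cells are exposed to compound for 10 min, then to NKH477 (200 nM) and quinpirole (12 nM) for 30 min at RT, with Ro20-1724 (0.1 mM) present throughout.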

[20] = molecular target: D(2) dopamine receptor (Homo sapiens) (UniProt P14416); assay: Dopamine D2 receptor (DRD2) small molecule agonists, cell-based qHTS assay (AID 1963594); further: nearly all actives have a fitted effect of over 35% in size
In short: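 HEK293 cells stably expressing DRD2 were cultured 24 h at 37 C, then given Ro20-1724 (0.1 mM final) and compounds for 10 min at room temperature. NKH477 (200nM) was then added for 30 min. cAMP was read by HTRF.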
On the % scale 0 is the no-effect control and ±100 the full control effect.

O=CNNC=O
inactive: Potency [1] | Potency [2] | Potency [3] | outcome [4] | outcome [5] | Potency [6] | Potency [7] | Potency [8] | Potency [9] | Potency [10] | Potency [11] | Potency [12] | Potency [13] | Potency [14] | Potency [15] | Potency [16] | Potency [17] | Potency [18] | Potency [19]

CC(C)(C)NCC(O)COc1ccc(NC(=O)NC2CCCCC2)cc1 (configuration not stated)
inactive: Potency [1] | Potency [2] | Potency [3] | outcome [4] | outcome [5] | Potency [6] | Potency [7] | Potency [8] | Potency [9] | Potency [10] | Potency [11] | Potency [12] | Potency [13] | Potency [14] | Potency [15] | Potency [16] | Potency [17] | Potency [19]
active: Potency [18] 4.73 µM

CCn1ccnc1CC1COc2ccccc2O1 (configuration not stated)
inactive: Potency [1] | Potency [2] | Potency [3] | outcome [4] | outcome [5] | Potency [6] | Potency [7] | Potency [8] | Potency [9] | Potency [10] | Potency [11] | Potency [12] | Potency [13] | Potency [14] | Potency [15] | Potency [16] | Potency [17] | Potency [18] | Potency [19]

O=Cc1ccc(F)c(Br)c1
inactive: Potency [1] | Potency [2] | Potency [3] | outcome [4] | outcome [5] | Potency [6] | Potency [7] | Potency [8] | Potency [9] | Potency [10] | Potency [11] | Potency [12] | Potency [13] | Potency [14] | Potency [15] | Potency [16] | Potency [17] | Potency [18] | Potency [20] | Potency [19]

N[C@@H](CSCCCO)C(=O)O
inactive: activity change, negative = cytotoxicity [1] 5.92% [at 19 µM] | activity, positive = activation [2] -5.15% [at 19 µM] | activity change [3] -0.573% [at 11.8 µM, active compounds read high] | activation [4] 2.59% [at 15.8 µM] | activation [5] 0.0618% [at 11.8 µM] | activation [6] 1.76% [at 13.5 µM] | activation [7] 4.94% [at 13.6 µM] | activity change, negative = cytotoxicity [8] -3.2% [at 13.5 µM] | activity change, negative = cytotoxicity [9] -10.3% [at 13.5 µM] | activity change, negative = cytotoxicity [10] -10.7% [at 13.5 µM] | activation [11] 9.64% [at 13.5 µM] | activity, negative = inhibition [12] 4.22% [at 12.7 µM] | activation [13] 0.941% [at 15.9 µM] | activity, negative = inhibition [14] -6.77% [at 12.6 µM] | activation [15] -0.169% [at 15.8 µM] | activation [16] 0.961% [at 19 µM] | activity change, negative = inhibition [17] 4.42% [at 18.9 µM] | activity change, negative = inhibition [18] -0.974% [at 19 µM] | activation [20] 5.68% [at 19 µM] | activity change, negative = inhibition [19] 8.57% [at 18.9 µM]

O=CN1CCOCC1
inactive: Potency [1] | Potency [2] | Potency [3] | outcome [4] | outcome [5] | Potency [6] | Potency [7] | Potency [8] | Potency [9] | Potency [10] | Potency [11] | Potency [12] | Potency [13] | Potency [14] | Potency [15] | Potency [16] | Potency [17] | Potency [18] | Potency [20] | Potency [19]

COC(=O)CC#N
inactive: Potency [1] | Potency [2] | Potency [3] | outcome [4] | outcome [5] | Potency [6] | Potency [7] | Potency [8] | Potency [9] | Potency [10] | Potency [11] | Potency [12] | Potency [13] | Potency [14] | Potency [15] | Potency [16] | Potency [17] | Potency [18] | Potency [20] | Potency [19]
